Results on 37 compounds are retold here after PubChem BioAssay AID1117353 (Cheminformatics & Chemogenomics Research Group (CCRG), …, 2015).

Each structure is given as a SMILES string. Values without a mark were called inactive. The source made the active and inactive calls. Cut-off read from the data, not from the text of the source: active = inhibition above about 50%; inactive = the rest.

The target in this assay is Vascular endothelial growth factor receptor 2 (Homo sapiens) (UniProt P35968). The assay can be described thus: Biochemical primary assay, inhibitors of H. sapiens VEGFR2, LANCE Ultra time-resolved FRET readout, NPC library (AID 1117353). Conditions: LANCE Ultra TR-FRET kinase assay; at 20 µM (top of the series). In general terms: TR-FRET usually uses a lanthanide donor and a delayed reading to cut background.
Chain of Vascular endothelial growth factor receptor 2 (Homo sapiens) (P35968 whole entry, looked up): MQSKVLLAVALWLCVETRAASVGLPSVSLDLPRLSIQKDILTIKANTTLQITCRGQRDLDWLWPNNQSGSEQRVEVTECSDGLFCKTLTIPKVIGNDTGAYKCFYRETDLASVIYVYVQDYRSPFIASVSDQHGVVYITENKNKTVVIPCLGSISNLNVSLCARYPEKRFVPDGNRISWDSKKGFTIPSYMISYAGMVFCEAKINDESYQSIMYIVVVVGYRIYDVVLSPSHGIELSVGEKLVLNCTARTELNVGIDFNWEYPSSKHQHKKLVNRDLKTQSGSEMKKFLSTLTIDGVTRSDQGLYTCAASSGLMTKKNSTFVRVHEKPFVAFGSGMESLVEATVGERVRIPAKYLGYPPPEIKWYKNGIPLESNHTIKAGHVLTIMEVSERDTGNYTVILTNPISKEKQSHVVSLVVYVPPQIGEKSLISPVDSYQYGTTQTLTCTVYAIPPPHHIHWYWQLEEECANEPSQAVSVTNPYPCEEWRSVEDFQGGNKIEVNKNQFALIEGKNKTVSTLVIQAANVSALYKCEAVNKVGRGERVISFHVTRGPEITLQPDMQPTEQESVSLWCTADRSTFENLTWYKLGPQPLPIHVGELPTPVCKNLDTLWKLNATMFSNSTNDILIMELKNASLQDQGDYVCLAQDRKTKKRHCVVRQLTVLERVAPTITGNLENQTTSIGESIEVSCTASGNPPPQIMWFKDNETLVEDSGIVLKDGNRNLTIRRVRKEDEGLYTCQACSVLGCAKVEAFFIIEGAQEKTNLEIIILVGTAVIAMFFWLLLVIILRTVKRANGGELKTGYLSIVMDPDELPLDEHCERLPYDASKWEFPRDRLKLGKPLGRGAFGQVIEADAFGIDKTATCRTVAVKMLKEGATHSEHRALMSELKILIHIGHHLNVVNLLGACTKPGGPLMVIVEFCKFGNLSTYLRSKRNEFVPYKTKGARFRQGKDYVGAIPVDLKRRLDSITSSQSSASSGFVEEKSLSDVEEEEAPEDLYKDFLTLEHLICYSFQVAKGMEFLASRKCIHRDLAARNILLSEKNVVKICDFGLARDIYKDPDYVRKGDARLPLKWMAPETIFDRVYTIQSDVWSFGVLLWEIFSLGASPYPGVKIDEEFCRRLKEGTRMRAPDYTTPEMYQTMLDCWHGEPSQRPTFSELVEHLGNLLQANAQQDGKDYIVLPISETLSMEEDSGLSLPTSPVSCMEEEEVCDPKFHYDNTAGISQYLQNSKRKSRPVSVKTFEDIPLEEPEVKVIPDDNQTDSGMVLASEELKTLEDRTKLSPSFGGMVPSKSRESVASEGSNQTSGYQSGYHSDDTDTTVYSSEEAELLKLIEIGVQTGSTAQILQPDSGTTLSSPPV
The inhibition is the change of the read-out against control, counted positive when it falls. Turning to `Cc1cc(C2CCCCC2)n(O)c(=O)c1`, the inhibition is 4.72%.

For `COc1cccc2c1C(=O)c1c(O)c3c(c(O)c1C2=O)C[C@@](O)(C(C)=O)C[C@@H]3O[C@H]1C[C@H](N)[C@H](O)[C@H](C)O1`, the inhibition is 14%.

`Cc1nc(N)nc(N)c1-c1ccc(Cl)c(Cl)c1`: the inhibition was -0.1%.

In the case of `O=[N+]([O-])c1ccc(O)c2ncccc12`, the inhibition was 11.1%.

In the case of `COc1cc2nc(N3CCN(C(=O)c4ccco4)CC3)nc(N)c2cc1OC`, the inhibition is -41.4%.

With `Oc1c(Cl)cc(Cl)c2cccnc12`, the inhibition was -23.4%.

`COc1ccc2cc1Oc1ccc(cc1)C[C@H]1c3c(cc4c(c3Oc3cc5c(cc3OC)CCN(C)[C@@H]5C2)OCO4)CCN1C`: the inhibition was 30.3%.

As to `CCc1nc(N)nc(N)c1-c1ccc(Cl)cc1`, the inhibition was 17%.

Turning to `CC[C@@]1(O)C(=O)OCc2c1cc1n(c2=O)Cc2c-1nc1ccccc1c2/C=N/OC(C)(C)C`, the inhibition was 18.1%.

With `C=CC(=O)Nc1cc2c(Nc3ccc(F)c(Cl)c3)ncnc2cc1OCCCN1CCOCC1`, the inhibition is 98.7% (active).

On to `Oc1c(I)cc(I)c2cccnc12`, for which the inhibition was 0.24%.

For the compound `COc1ccc(-c2ccc3cc(C(=O)O)ccc3c2)cc1C12CC3CC(CC(C3)C1)C2`, the inhibition is 96.3% (active).

Turning to `CC(C)C[C@H](NC(=O)[C@H](Cc1ccccc1)NC(=O)c1cnccn1)B(O)O`, the inhibition is 19%.

Take `CC[C@]1(O)C[C@H]2CN(CCc3c([nH]c4ccccc34)[C@@](C(=O)OC)(c3cc4c(cc3OC)N(C=O)[C@H]3[C@@](O)(C(=O)OC)[C@H](OC(C)=O)[C@]5(CC)C=CCN6CC[C@]43[C@@H]65)C2)C1`: the inhibition was -11.3%.

For `CC[C@]1(O)C[C@@H]2CN(CCc3c([nH]c4ccccc34)[C@@](C(=O)OC)(c3cc4c(cc3OC)N(C)[C@H]3[C@@](O)(C(=O)OC)[C@H](OC(C)=O)[C@]5(CC)C=CCN6CC[C@]43[C@@H]65)C2)C1`, the inhibition was -21.1%.

With `COCc1c(C(C)C)nc(C(C)C)c(/C=C/[C@@H](O)C[C@@H](O)CC(=O)O)c1-c1ccc(F)cc1`, the inhibition is 31.8%.

Take `S=c1nc[nH]c2nc[nH]c12`: the inhibition is 15.9%.

As for `CC(C)(C)C1CCC(CC2=C(O)c3ccccc3C(=O)C2=O)CC1` (configuration not stated), the inhibition was -21.1%.

Regarding `CC(=O)Oc1ccc(C2(c3ccc(OC(C)=O)cc3)Oc3ccccc3NC2=O)cc1`, the inhibition was -14.8%.

For `Cc1nc2ccc(CN(C)c3ccc(C(=O)N[C@@H](CCC(=O)O)C(=O)O)s3)cc2c(=O)[nH]1`, the inhibition was 7.13%.

As for `CCN(CC)CCNc1ccc(CO)c2sc3ccccc3c(=O)c12`, the inhibition was 7.72%.

In the case of `CCCCCCCCCCCCCCCC[n+]1ccccc1`, the inhibition was -114%.

For the compound `CC(C)(C)C(=O)OCOP(=O)(COCCn1cnc2c(N)ncnc21)OCOC(=O)C(C)(C)C`, the inhibition was -10.9%.

Consider `COc1cc(NCc2ccc3nc(N)nc(N)c3c2C)cc(OC)c1OC`, for which the inhibition is 35.8%.

For `Nc1nc(=S)c2[nH]cnc2[nH]1`, the inhibition is -5.99%.

Turning to `Cn1cnc([N+](=O)[O-])c1Sc1ncnc2nc[nH]c12`, the inhibition is -18.2%.

Regarding `C[n+]1c2cc(N)ccc2cc2ccc(N)cc21` (tested in a mixture with another compound), the inhibition is -22%.

Regarding `CCN(CC)CCOc1ccc(/C(=C(\Cl)c2ccccc2)c2ccccc2)cc1`, the inhibition is -7.53%.

Turning to `COC(=O)[C@H]1[C@H]2C[C@@H]3c4[nH]c5cc(OC)ccc5c4CCN3C[C@H]2C[C@@H](OC(=O)/C=C/c2ccc(O)c(OC)c2)[C@@H]1OC`, the inhibition was 16.4%.

`O=C(NOCC1CC1)c1ccc(F)c(F)c1Nc1ccc(I)cc1Cl`: the inhibition is 12.4%.

For `Cc1cc2c(C(C)C)c(O)c(O)c(C=O)c2c(O)c1-c1c(C)cc2c(C(C)C)c(O)c(O)c(C=O)c2c1O`, the inhibition is -2.11%.

Regarding `COC(=O)Nc1nc2ccc(Sc3ccccc3)cc2[nH]1`, the inhibition is 6%.

As to `COC(=O)Nc1nc2ccc(S(=O)c3ccccc3)cc2[nH]1` (configuration not stated), the inhibition was 8.1%.

With `O=C1c2c(O)ccc(O)c2C(=O)c2c(NCCNCCO)ccc(NCCNCCO)c21`, the inhibition is -38%.

With `Cc1ccc2nc(N)[nH]c(=O)c2c1Sc1ccncc1`, the inhibition was -56.2%.

For the compound `CCCCCCCCCCCCCC[N+](C)(C)C`, the inhibition was 11.2%.

In the case of `COC(=O)Nc1nc2ccc(C(=O)C3CC3)cc2[nH]1`, the inhibition was 69.1% (active).
